# Experimental data as given in PubChem BioAssay (Tox21).
# A number with no mark means an inactive call. Inconclusive results are not listed. A call without a number means that no potency is given here. Calls of active or inactive are those of the source. Unless noted, the call rests on the fitted dose curve; in most records, active means well fitted curve in the direction sought with a large enough effect in the repeat runs; inconclusive means weak or mixed curves; inactive means no such curve, though single readings can be large; an effect the other way counts as inactive or inconclusive.
# Legend:
# [1] = A CellTox Green Cytotoxicity Assay to monitor cytotoxicity in HEK293 cells - 32 hour (AID 1224881); further: nearly all actives have a fitted effect of over 40% in size; further: potency means the concentration at half of the fitted maximal effect
# Outline: (§1)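 Dead-cell fluorescence measured kinetically: asymmetric cyanine dye, HEK293, 600 cells/well, 5 h settle, 23 nL cpd/DMSO, 37 C, reads 0–40 h every 8 h.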
# [2] = A CellTox Green Cytotoxicity Assay to monitor cytotoxicity in HepG2 cells - 0 hour (AID 1224882); further: nearly all actives have a fitted effect of over 35% in size
# Outline: (§2)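 First, HepG2 cells (600/well) mixed with reagent were plated; second, after 5 h at 37 C they received compounds via pintool; third, fluorescence was measured at 0 h through 40 h at 8 h intervals.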
# [3] = A CellTox Green Cytotoxicity Assay to monitor cytotoxicity in HEK293 cells - 8 hour (AID 1224884); further: nearly all actives have a fitted effect of over 35% in size
# Outline: as §1
# [4] = qHTS RealTime-Glo MT Cell Viability Assay in HepG2 cells - 16 hour (AID 1224885); further: nearly all actives have a fitted effect of over 50% in size
# Outline: (§3)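 Real-time, nonlytic viability: 600 HepG2 cells/well mixed with NanoLuc enzyme plus prosubstrate; 5 h settle, compound (DMSO) added by pintool; luminescence monitored over 40 h at 37 C.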
# [5] = qHTS RealTime-Glo MT Cell Viability Assay in HEK293 cells - 24 hour (AID 1224886); further: nearly all actives have a fitted effect of over 50% in size; further: potency means the concentration at half of the fitted maximal effect
# Outline: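 Cells + reagent dispensed (600 cells/well, HEK293) → 5 h at 37 C/5% CO2 → 23 nL compound in DMSO pinned → 40 h at 37 C → luminescence read at 0, 8, 16, 24, 32, 40 h.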
# [6] = qHTS RealTime-Glo MT Cell Viability Assay in HEK293 cells - 8 hour (AID 1224887); further: nearly all actives have a fitted effect of over 50% in size; further: potency means the concentration at half of the fitted maximal effect
# Outline: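 600 HEK293 cells per well, dispensed already mixed with RealTime-Glo MT reagents. Compound dosing came 5 h later. The same wells were read for luminescence at 0, 8, 16, 24, 32 and 40 h of exposure at 37 C.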
# [7] = A CellTox Green Cytotoxicity Assay to monitor cytotoxicity in HEK293 cells - 16 hour (AID 1224888); further: nearly all actives have a fitted effect of over 35% in size; further: potency means the concentration at half of the fitted maximal effect
# Outline: as §1
# [8] = qHTS RealTime-Glo MT Cell Viability Assay in HepG2 cells - 0 hour (AID 1224889); further: nearly all actives have a fitted effect of over 50% in size; further: potency means the concentration at half of the fitted maximal effect
# Outline: as §3
# [9] = A CellTox Green Cytotoxicity Assay to monitor cytotoxicity in HepG2 cells - 8 hour (AID 1224890); further: nearly all actives have a fitted effect of over 45% in size
# Outline: as §2
# [10] = qHTS assay to identify small molecule antagonists of the estrogen receptor alpha (ER-alpha) signaling pathway using the BG1 cell line in the presence of 0.1 nM 17-beta-estradiol - cell viability counter screen (AID 1259241); further: nearly all actives have a fitted effect of over 40% in size
# Outline: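 Live-cell protease activity (CellTiter-Fluor fluorescence, 30 min) was read in the same wells after VM7Luc4E2 cells had been exposed to compounds with 0.1 nM 17beta-estradiol for 22 hr at 37C.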
# [11] = qHTS assay to identify small molecule antagonists of the androgen receptor (AR) signaling pathway using the MDA cell line in the presence of 0.5 nM R1881 - cell viability counter screen (AID 1259242); further: nearly all actives have a fitted effect of over 45% in size
# Outline: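 qHTS format. MDA-kb2 (MMTV-luc, AR/GR responsive) + cpd + 0.5 nM R1881 final, 16 hr 37C/0% CO2 → CellTiter-Fluor 30 min → fluorescence intensity.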
# [12] = target: Estrogen receptor (Homo sapiens) (UniProt P03372); assay: qHTS assay to identify small molecule antagonists of the estrogen receptor alpha (ER-alpha) signaling pathway using the BG1 cell line in the presence of 0.1 nM 17-beta-estradiol (AID 1259244); further: nearly all actives have a fitted effect of over 50% in size; further: potency means the concentration at half of the fitted maximal effect
# Estrogen receptor (Homo sapiens), sequence (P03372 whole entry, looked up): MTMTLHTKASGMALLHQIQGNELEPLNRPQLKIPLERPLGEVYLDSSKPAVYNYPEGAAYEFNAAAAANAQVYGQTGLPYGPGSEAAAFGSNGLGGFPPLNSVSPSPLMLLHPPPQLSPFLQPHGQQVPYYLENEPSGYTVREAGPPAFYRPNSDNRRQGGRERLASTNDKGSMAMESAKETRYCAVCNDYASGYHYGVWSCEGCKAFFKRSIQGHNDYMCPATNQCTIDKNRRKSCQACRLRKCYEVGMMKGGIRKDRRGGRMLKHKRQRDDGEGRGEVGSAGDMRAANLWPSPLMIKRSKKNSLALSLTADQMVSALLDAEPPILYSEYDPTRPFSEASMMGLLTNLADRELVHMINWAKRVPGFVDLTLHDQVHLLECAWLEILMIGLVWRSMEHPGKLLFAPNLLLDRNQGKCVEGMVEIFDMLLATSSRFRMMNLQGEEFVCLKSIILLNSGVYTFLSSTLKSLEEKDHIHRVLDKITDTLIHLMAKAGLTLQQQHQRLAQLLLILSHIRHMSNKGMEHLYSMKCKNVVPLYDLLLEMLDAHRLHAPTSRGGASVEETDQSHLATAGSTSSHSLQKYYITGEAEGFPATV
# Outline: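 Reporter is a stably transfected luciferase under four estrogen responsive elements in VM7Luc4E2 cells expressing native full-length ER-alpha; inhibition of 0.1 nM (final) 17beta-estradiol-driven signal over 22 h is read by luminescence.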
# [13] = qHTS assay to identify small molecule HDAC inhibitors (AID 1259364); further: potency means the concentration at half of the fitted maximal effect;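 further: wild-type HCT-116 cells with endogenous class I/II HDAC activity; nearly all actives have a fitted effect of over 45% in size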
# Outline: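 Quantitative high-throughput format: overnight-seeded HCT-116 cells got compounds for 2 hr at 37C; HDAC-Glo I/II reagent added, 30 min RT, luminescence measured.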
# [14] = qHTS assay to identify small molecule HDAC inhibitors - cell viability counter screen (AID 1259365)
# Outline: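 HCT-116 (wild type), 1,500 cells/well, overnight 37C/5% CO2; compound in DMSO 2hr; CellTiter-Glo 30min RT; luminescence read.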
# [15] = qHTS assay to identify small molecule agonists of the sonic hedgehog signaling (Shh) pathway - cell viability counter screen (AID 1259366); further: nearly all actives have a fitted effect of over 50% in size; further: potency means the concentration at half of the fitted maximal effect
# Outline: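 CellTiter-Fluor fluorescence read-out, 1 hr at 37C, added after 23hr compound exposure. Cells: 3T3 Gli1-Luc, an NIH/3T3 clone with stably integrated Gli1-Luc reporter, plated 4hr before compound.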
# [16] = qHTS assay to identify small molecule antagonists of the sonic hedgehog signaling (Shh) pathway - cell viability counter screen (AID 1259367); further: nearly all actives have a fitted effect of over 55% in size; further: potency means the concentration at half of the fitted maximal effect
# Outline: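 Conditioned medium drove Shh signaling in 3T3 Gli1-Luc cells exposed to compounds at 37C and 5% CO2. Viability was determined from CellTiter-Fluor fluorescence, with reagent incubated 1 hr after 23 hr of treatment.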
# [17] = qHTS assay to identify small molecule agonists of the sonic hedgehog signaling (Shh) pathway (AID 1259368; calls by dose curve;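 further: NIH/3T3-derived 3T3Gli1-Luc cells carrying a stable Gli1-driven firefly luciferase reporter; series mostly up to about 92 µM; nearly all actives have a fitted effect of over 15% in size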)
# Outline: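 Quantitative high-throughput format using a Gli1-driven firefly luciferase reporter line derived from NIH/3T3 cells. After a 24 hr compound treatment at 37 C and 5% CO2, luminescence reported Gli1 response element activity.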
# [18] = target: Androgen receptor (Homo sapiens) (UniProt P10275); assay: qHTS assay to identify small molecule antagonists of the androgen receptor (AR) signaling pathway using the MDA cell line in the presence of 0.5 nM R1881 (AID 1259243); further: nearly all actives have a fitted effect of over 50% in size; further: potency means the concentration at half of the fitted maximal effect
# Androgen receptor (Homo sapiens), sequence (P10275 whole entry, looked up): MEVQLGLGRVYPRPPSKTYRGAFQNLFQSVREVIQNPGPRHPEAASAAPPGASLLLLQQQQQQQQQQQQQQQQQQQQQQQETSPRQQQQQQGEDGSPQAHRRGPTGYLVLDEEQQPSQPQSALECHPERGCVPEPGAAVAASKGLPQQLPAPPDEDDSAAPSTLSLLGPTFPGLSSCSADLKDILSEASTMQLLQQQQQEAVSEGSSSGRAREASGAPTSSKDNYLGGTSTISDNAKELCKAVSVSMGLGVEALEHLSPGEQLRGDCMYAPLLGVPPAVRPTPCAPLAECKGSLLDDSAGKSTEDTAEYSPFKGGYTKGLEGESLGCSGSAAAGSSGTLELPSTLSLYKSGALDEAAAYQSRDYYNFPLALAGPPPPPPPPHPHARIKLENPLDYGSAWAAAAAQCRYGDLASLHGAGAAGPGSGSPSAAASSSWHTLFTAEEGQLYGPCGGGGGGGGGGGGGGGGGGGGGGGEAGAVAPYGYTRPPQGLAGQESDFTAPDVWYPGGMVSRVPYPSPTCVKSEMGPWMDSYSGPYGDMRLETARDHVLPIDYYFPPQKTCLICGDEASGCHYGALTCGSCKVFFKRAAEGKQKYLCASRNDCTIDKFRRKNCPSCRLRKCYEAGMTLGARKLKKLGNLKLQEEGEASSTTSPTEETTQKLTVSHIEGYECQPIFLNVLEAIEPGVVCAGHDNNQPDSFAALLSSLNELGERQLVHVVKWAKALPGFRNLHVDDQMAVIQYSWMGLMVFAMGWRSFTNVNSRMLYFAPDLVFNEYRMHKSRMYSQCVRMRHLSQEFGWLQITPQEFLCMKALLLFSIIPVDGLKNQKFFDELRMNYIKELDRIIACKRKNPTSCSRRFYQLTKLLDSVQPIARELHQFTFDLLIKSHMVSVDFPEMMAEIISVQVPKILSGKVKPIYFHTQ
# Outline: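 Antagonist mode quantitative HTS in MDA-kb2 MMTV-luciferase cells, agonist R1881 at 0.5 nM final, 16 hr exposure at 37C and 0% CO2, luminescent detection.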
# [19] = A CellTox Green Cytotoxicity Assay to monitor cytotoxicity in HepG2 cells - 32 hour (AID 1224883); further: nearly all actives have a fitted effect of over 50% in size; further: potency means the concentration at half of the fitted maximal effect
# Outline: as §2
# [20] = qHTS assay to identify small molecule phospholipidosis (PLD) inducers (AID 1259344; active means well fitted curve in the direction sought with a large enough effect; an effect the other way counts as inactive or inconclusive)
# Outline: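 After 4 h attachment on collagen I, HepG2 cells were dosed with compound alongside LipidTOX Red, kept 24 h at 37 C, fixed, and imaged for lamellar phospholipid pits.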
Compound,Potency [1],Potency [2],Potency [3],Potency [4],Potency [5],Potency [6],Potency [7],Potency [8],Potency [9],Potency [10],Potency [11],Potency [12],Potency [13],outcome [14],Potency [15],Potency [16],outcome [17],Potency [18],Potency [19],Potency [20]
FC(F)(F)C(F)(F)C(F)(F)C(F)(F)C(F)(F)C(F)(F)CCI,inactive,inactive,inactive,inactive,inactive,inactive,inactive,inactive,inactive,inactive,inactive,inactive,inactive,inactive,inactive,inactive,inactive,–,–,–
C=C(C)C(=O)OCCN(C)C,inactive,inactive,inactive,inactive,inactive,inactive,inactive,inactive,inactive,inactive,inactive,inactive,inactive,inactive,inactive,inactive,inactive,–,–,–
N#Cc1cc2ccccc2c2ccccc12,inactive,inactive,inactive,inactive,inactive,inactive,inactive,inactive,inactive,inactive,inactive,inactive,inactive,inactive,inactive,inactive,inactive,–,–,–
CC(C)CCCC(C)CCO (stereo unspecified),inactive,inactive,inactive,inactive,inactive,inactive,inactive,inactive,inactive,inactive,inactive,inactive,inactive,inactive,–,inactive,inactive,inactive,–,–
O=[N+]([O-])c1cc[n+]([O-])cc1,inactive,inactive,inactive,–,inactive,inactive,inactive,inactive,inactive,–,inactive,–,inactive,inactive,–,61.1 µM (active),inactive,54.5 µM (active),inactive,–
CCCCOC(=O)c1ccccc1C(=O)OCC(CC)CCCC (stereo unspecified),inactive,inactive,–,–,inactive,inactive,inactive,inactive,inactive,inactive,inactive,inactive,inactive,inactive,inactive,inactive,inactive,–,inactive,–
CCCCOC(=O)/C=C\C(=O)OCCCC,inactive,inactive,–,inactive,inactive,inactive,inactive,inactive,inactive,inactive,inactive,inactive,inactive,inactive,inactive,inactive,inactive,–,inactive,–
CN(C)C/C=C(/c1ccc(Br)cc1)c1cccnc1,inactive,inactive,–,inactive,inactive,–,inactive,inactive,inactive,inactive,inactive,–,inactive,–,inactive,inactive,inactive,–,inactive,inactive
CC(C(=O)O)c1ccc(C(=O)c2ccccc2)s1 (stereo unspecified),inactive,inactive,inactive,inactive,inactive,inactive,inactive,inactive,inactive,inactive,inactive,inactive,6.68 µM (active),inactive,inactive,inactive,inactive,inactive,–,inactive
Nc1ccc(C(=O)Nc2ccccc2N)cc1,inactive,inactive,inactive,–,–,inactive,inactive,inactive,inactive,inactive,inactive,inactive,2.98 µM (active),inactive,inactive,inactive,inactive,–,7.56 µM (active),inactive
CCC(C)N(C)C(=O)c1cc2ccccc2c(-c2ccccc2Cl)n1 (stereo unspecified),inactive,inactive,inactive,–,–,inactive,inactive,20 µM (active),inactive,inactive,inactive,–,inactive,–,–,–,inactive,28 µM (active),25.2 µM (active),–
CC(=O)SCc1ccco1,inactive,inactive,–,–,inactive,inactive,inactive,inactive,inactive,inactive,inactive,inactive,inactive,inactive,inactive,inactive,inactive,inactive,inactive,–
OC(CCN1CCCCC1)(c1ccccc1)C1CCCCC1 (stereo unspecified),inactive,inactive,–,inactive,–,inactive,inactive,inactive,inactive,inactive,inactive,inactive,inactive,inactive,inactive,inactive,inactive,–,inactive,inactive
CCN1CCC[C@H]1CNC(=O)c1c(OC)ccc(Br)c1OC,inactive,inactive,inactive,inactive,inactive,inactive,inactive,inactive,inactive,inactive,inactive,inactive,inactive,inactive,inactive,inactive,inactive,–,–,inactive
CCCCOCCOCCOCCOCCO,inactive,inactive,inactive,inactive,inactive,inactive,inactive,inactive,inactive,inactive,inactive,inactive,inactive,inactive,inactive,inactive,inactive,–,–,–
O=C(c1ccccc1)c1ccc2n1CCC2C(=O)O (stereo unspecified),inactive,inactive,inactive,–,inactive,–,inactive,inactive,inactive,inactive,inactive,–,7.5 µM (active),inactive,inactive,inactive,inactive,–,inactive,inactive
C1=Cc2ccccc2C1,inactive,inactive,–,inactive,inactive,inactive,inactive,inactive,inactive,inactive,inactive,inactive,inactive,inactive,inactive,inactive,inactive,–,inactive,–
CC(=O)/C=C/C1C(C)=CCCC1(C)C (stereo unspecified),inactive,inactive,–,–,inactive,inactive,inactive,inactive,inactive,inactive,inactive,inactive,inactive,inactive,–,inactive,inactive,–,inactive,–
Cc1ncsc1CCO,inactive,inactive,inactive,inactive,inactive,inactive,inactive,inactive,inactive,inactive,inactive,inactive,inactive,–,inactive,inactive,inactive,–,–,–
Cc1cc(O)ccc1N,34.9 µM (active),inactive,–,inactive,55.3 µM (active),43.9 µM (active),inactive,inactive,inactive,–,–,15.4 µM (active),–,inactive,27.4 µM (active),48.8 µM (active),inactive,43.5 µM (active),inactive,–
CCCCOC(O)CC (stereo unspecified),inactive,inactive,–,inactive,inactive,inactive,inactive,inactive,inactive,inactive,inactive,inactive,inactive,inactive,inactive,inactive,inactive,inactive,inactive,–
CN(C)CC[C@@H](c1ccc(Br)cc1)c1ccccn1,inactive,inactive,inactive,–,–,inactive,inactive,inactive,inactive,inactive,inactive,–,inactive,inactive,–,inactive,inactive,–,inactive,inactive
CCCCCCCCCCCCC(=O)O,inactive,inactive,–,inactive,inactive,–,inactive,inactive,inactive,inactive,inactive,inactive,inactive,inactive,–,–,inactive,–,inactive,–
CC(=O)/C(C)=C/C1C(C)=CCCC1(C)C (stereo unspecified),17.4 µM (active),inactive,inactive,inactive,inactive,inactive,15.5 µM (active),inactive,inactive,inactive,inactive,inactive,inactive,inactive,inactive,inactive,inactive,–,–,–
CC(C)(Oc1ccc(Cl)cc1)C(=O)OCCCOC(=O)C(C)(C)Oc1ccc(Cl)cc1,inactive,inactive,–,inactive,–,–,inactive,inactive,inactive,inactive,inactive,–,inactive,inactive,–,inactive,inactive,inactive,inactive,–
CCCOc1ccc2nc(NC(=O)OC)[nH]c2c1,inactive,inactive,inactive,inactive,–,–,inactive,inactive,inactive,inactive,inactive,inactive,–,inactive,inactive,inactive,inactive,inactive,–,inactive
C=CC(=O)OCCOC(=O)CCC(=O)O,inactive,inactive,inactive,inactive,–,–,inactive,inactive,inactive,inactive,inactive,–,inactive,inactive,inactive,–,inactive,–,–,–
CC1(C)[C@H]2CC[C@]1(C)[C@H](O)C2,inactive,inactive,–,inactive,inactive,inactive,inactive,inactive,inactive,inactive,inactive,–,inactive,inactive,inactive,inactive,inactive,–,–,inactive
